# High-throughput results as filed in PubChem BioAssay.
# ELG1 genotox: qHTS screen for small molecules that induce genotoxicity in human embryonic kidney (HEK293T) cells expressing luciferase-tagged ELG1. Potency, µM (top dose mostly 46 µM), without a hit: top-dose activity change, positive = activation, most hits filed as activators. HEK293T ELG1-luciferase reporter, luminescence, 16 h. hit rate 1.3% among 330,000; note: % of control where 0% means no effect; nearly all actives have a fitted effect of over 60% in size
#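 Cells (2,000/well) expressing the ELG1-luciferase fusion are dosed by pin tool and kept 16 hr at 37 °C, 5% CO2. Signal comes from ONE-Glo luciferase reagent after 30 min at room temperature.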
# FLuc counter: qHTS profiling assay for firefly luciferase inhibitor/activator using purifed enzyme and Km concentrations of substrates (counterscreen for miR-21 project); Potency, µM (top dose mostly 57.5 µM), inactives show top-dose activity change, negative = inhibition, hits mostly inhibitors; purified FLuc, Km substrates, luminescence inhibition; hit rate 6.9% among 360,000;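 note: plate controls were vehicle for no effect and reference inhibitor for full effect; nearly all actives have a fitted effect of over 55% in size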
# Target sequence (P08659 whole entry, looked up): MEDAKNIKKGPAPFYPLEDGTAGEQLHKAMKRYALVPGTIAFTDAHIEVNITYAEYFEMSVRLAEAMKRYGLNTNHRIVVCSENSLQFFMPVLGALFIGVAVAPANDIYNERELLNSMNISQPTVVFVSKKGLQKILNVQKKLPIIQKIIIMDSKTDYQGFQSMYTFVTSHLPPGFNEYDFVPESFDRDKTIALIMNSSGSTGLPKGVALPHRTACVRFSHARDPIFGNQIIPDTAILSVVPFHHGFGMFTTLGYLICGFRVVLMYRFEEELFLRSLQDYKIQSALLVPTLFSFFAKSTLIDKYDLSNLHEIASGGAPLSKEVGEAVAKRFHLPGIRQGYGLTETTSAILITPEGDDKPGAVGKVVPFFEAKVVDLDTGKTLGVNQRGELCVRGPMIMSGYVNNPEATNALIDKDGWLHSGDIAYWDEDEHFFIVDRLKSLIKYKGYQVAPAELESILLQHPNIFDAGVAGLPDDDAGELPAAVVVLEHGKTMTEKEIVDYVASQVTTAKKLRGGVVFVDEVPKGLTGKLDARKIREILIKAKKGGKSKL
#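 Purified P. pyralis luciferase (10nM final) with 10uM D-luciferin and 10uM ATP (Km levels) in 50mM Tris acetate pH 7.5, 10mM Mg acetate, 0.01% Tween-20, 0.05% BSA; qHTS 6-point titration, ~60 µM downward; luminescence read.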
# Rab9 prom act: qHTS Assay for Rab9 Promoter Activators. Huh7 Rab9 promoter-luciferase reporter, luminescence, 24 h. Potency, µM (titrated, usually from 9.22 µM), inactives show at the highest dose activation, negative = inhibition, hits mostly activators. hit rate 2.8% among 320,000. AID 485297, 2010; note: % of control where 0% means no effect; nearly all actives have a fitted effect of over 60% in size
#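 Huh7 cells stably carrying a Rab9 promoter-luciferase reporter, 1500 cells per well in OP-MEM I with 10% FBS, treated with compound 24 hours at 37C. Luciferase activity read by luminescence after 10 minutes with Amplite reagent.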
# SMN2 splice up: qHTS Assay for Enhancers of SMN2 Splice Variant Expression; HEK293 SMN2-luciferase splicing reporter, luminescence, 30-36 h; hit rate 2.8% among 210,000; AID 1458, 2008; Potency, µM (highest dose often 46.1 µM), for the others: at the highest dose activity change, positive = activation, usual class: activators; note: % of control where 0% means no effect; nearly all actives have a fitted effect of over 55% in size
#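 HEK293 cells carry an SMN2 minigene-luciferase reporter in which exon 7 inclusion puts luciferase in frame. Cells were seeded at 2000 cells/well, attached for 10-12 hours, then exposed to compounds for 30-36 hours at 37C before ONE-Glo luminescence.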
# ELG1 DNA repair: qHTS screen for small molecules that inhibit ELG1-dependent DNA repair in human embryonic kidney (HEK293T) cells expressing luciferase-tagged ELG1. HEK293T ELG1-luciferase reporter, luminescence, 16 h; DNA damage induced by 5-fluorouridine. Potency, µM (titrated, usually from 46.1 µM), for inactives: at the highest dose activity change, negative = inhibition, most hits filed as inhibitors. hit rate 2.3% among 330,000; note: % is set by controls: 0 for no effect and ±100 for the full control effect; nearly all actives have a fitted effect of over 55% in size
#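 Reporter activity after DNA damage by 5-fluorouridine is monitored. Compound-treated cells incubate 16 hr at 37 °C, then ONE-Glo is added for 30 min before luminescence reading.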
# NPC1 promoter act: qHTS Assay for NPC1 Promoter Activators. Huh7 NPC1 promoter luciferase reporter, 24 h. Potency, µM (highest dose often 9.22 µM), for inactives: at the highest dose activation, usual class: activators. hit rate 2.4% among 320,000; note: % of control where 0% means no effect; nearly all actives have a fitted effect of over 60% in size
#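 Quantitative HTS used a cell-based reporter: Huh7 cells stably bearing the NPC1 promoter upstream of luciferase were treated with compounds for 24 h, and promoter activation was read as luminescence.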
# * hit, by the source's call; ? = inconclusive; . = not tested or not shown; [ ] = remark or other dose. The list is not random: actives were taken first. Their share in the collection is about 9.4%. Calls come from the whole dose curve; as a rule, active = well fitted curve in the direction sought with a large enough effect; inconclusive = small, poorly fitted or top-dose-only effect, or another doubt; inactive = no such curve, though single readings can be large; an effect the other way counts as inactive or inconclusive. Potency is the fitted concentration of half-maximal effect.
SMILES,ELG1 genotox,FLuc counter,Rab9 prom act,SMN2 splice up,ELG1 DNA repair,NPC1 promoter act
CCc1ccccc1NC(=O)Nc1cc(C(=O)NCc2ccc(C)cc2)ccc1N1CCCC1,.,2%,.,.,.,.
O=C(Nc1ccc(Br)cc1F)C1CCN(c2nc3ccccc3[nH]2)CC1,.,-8%,.,.,.,.
CCCn1nnc(NC(=O)c2cc3ccccc3o2)n1,5.8µM*,19µM*,?,10µM*,?,2.5µM*
O=C(N/N=C\c1ccc(COc2ccc([N+](=O)[O-])cc2)o1)c1ccc(Cl)cc1,-9%,-17%,0%,-19%,-22%,0%
Cc1nn(-c2ccccc2)c(-n2cccc2)c1C(=O)NCCc1ccc(Cl)cc1,.,-2%,.,-67%,.,.
O=C(CCn1c(=O)[nH]c2ccsc2c1=O)N1CCN(c2ccc([N+](=O)[O-])cc2)CC1,-18%,1%,6%,.,18µM*,1%
CCOC(=O)c1ccc(NC=C2C(=O)OC3(CCCCC3)OC2=O)cc1,4%,1%,-4%,-8%,-10%,0%
NCS(=O)(=O)O,.,.,.,-4%[9.22 µM],.,.
CCOc1ccc(C(=O)Nc2cc(C)on2)cc1,?,3.4µM*,1.4µM*,8.9µM*,?,1.1µM*
Cc1ccc(/C=N\NC(=O)c2ccc(Cn3cc(Br)c([N+](=O)[O-])n3)o2)o1,-2%,-1%,-6%,.,0%,0%
CCC12CN3CC(C)(CN(C1)C3c1c[nH]c3ccc(OC)cc13)C2=O (stereo not drawn),.,-6%,.,-6%,.,.
CCN1CCN(c2ccc(NC(=O)c3cccc(F)c3)cc2Cl)CC1,?,17µM*,3.5µM*,.,?,?
O=C(N/N=C/c1ccoc1)c1cc(Br)ccc1O,10%,3µM*,3%,.,28%,0%
O=C(NCc1ccccc1)Nc1cccn(Cc2ccccc2F)c1=O,4%,12µM*,4%,-26%,10%,0%
O=C(N/N=C/c1cccnc1)c1ccco1,1%,-15%,8%,.,?,11%
Cc1ccsc1C(=O)NNC(=O)C1C2C=CC(C2)C1C(=O)O (stereo not drawn),?,24µM*,8%,7%,?,3%
CN(C)c1ccc(Nc2ccc([N+](=O)[O-])cn2)cc1,?,?,?,.,?,3.5µM*
Nc1c(C(=O)Nc2ccccc2)sc2nc(-c3ccco3)ccc12,6%,12µM*,?,2%,0%,?
O=C(CNc1ccccc1)N/N=C/c1ccc2c(c1)OCO2,2%,?,3%,7%,3%,5%
CSc1ccccc1OCc1cc(C(=O)N(C)Cc2ccncn2)no1,16µM*,15µM*,2µM*,.,?,2µM*
COc1ccc(-n2c(=O)c3c4c(sc3n(Cc3ccc(C)cc3C)c2=O)CCC4)c(OC)c1,.,-5%,.,1%,.,.
COc1ccc(C(=O)N/N=C/c2cccc3cccnc23)cc1,2%,7.6µM*,-10%,-14%,-12%,-4%
O=C(c1ccco1)N1CCN(C(=O)c2cn(-c3ccccc3)nc2-c2ccc(F)cc2)CC1,5%,4.8µM*,12%,.,?,5%
Cc1ccc(Cl)cc1NC(=O)Cn1nc2c(cc1=O)CC(C)CC2 (stereo not drawn),.,-2%,.,.,.,.
Cc1nnsc1Sc1ccccn1,10%,3%,0%,1%,?,-14%
SMILES,ELG1 genotox,FLuc counter,Rab9 prom act,SMN2 splice up,ELG1 DNA repair,NPC1 promoter act
COc1ccc(O)c(C(=O)CC(=O)c2ccccc2C)c1,?,?,3.2µM*,.,?,?
COc1ccc(-c2csc3ncnc(N4CCN(S(=O)(=O)c5ccc(C)cc5)CC4)c23)cc1,-8%,4%,-2%,.,21µM*,-3%
NC(=O)c1ccccc1NC(=O)Cn1nc(Cc2cccnc2)c2ccccc2c1=O,.,-11%,.,-18%,.,.
Cn1cccc1C(=O)C(=O)Nc1ccccc1,?,5.4µM*,0.63µM*,13µM*,?,0.56µM*
Cc1nnc(SCC(=O)c2ccc(Cl)cc2)n(N)c1=O,16%,2%,1µM*,5µM*,?,0.79µM*
Cc1ccccc1Cn1nc(C)c(NC(=O)c2sc3ccccc3c2Cl)c1C,-22%,-3%,4%,-50%,26µM*,-4%
CC(C)Oc1ccc(CNC(=O)Nc2ccc3c(c2)N(C)C(=O)c2ccccc2S3)cc1,.,0%,.,.,.,.
COc1cccc(NC(=S)N/N=C2/CCCCc3ccccc32)c1,14%,13µM*,24%,28µM*,?,10%
O=C(N/N=C/c1cccc2ccccc12)c1cccc(F)c1,24%,21µM*,28%,.,?,26%
COc1ccc(NC(=O)/C=C/c2cc(OC)c(OC)c(OC)c2)cn1,-1%,-1%,6%,37%,8%,-4%
N#Cc1c([N+](=O)[O-])cc([N+](=O)[O-])cc1S(=O)(=O)Cc1ccccc1,-2%,?,-47%,.,16µM*,-34%
COc1ccc(NC(=O)C(=O)c2cn(CC(=O)N3CCOCC3)c3ccccc23)cc1OC,-1%,?,-1%,.,-5%,0%
Brc1ccc(Nc2c3c(nc4nncn24)CCC3)cc1,.,-5%,.,2%,.,.
CCC(C)(C)n1nnnc1C(c1cc2cccc(C)c2[nH]c1=O)N1CCCC1 (stereo not drawn),-1%,0%,0%,-14%,-27%,-2%
